Screening data (PubChem BioAssay)
TRHR agonist – agonists of human TRH receptor; P34981; AID 493084; activation, % at 2 µM; 360,000 compounds, 0.18% hits; TRHR cells, calcium flux fluo-8, FDSS agonist mode; in the data active = activation above about 30%; note: 0% is about no effect
Target sequence (P34981 whole entry, looked up): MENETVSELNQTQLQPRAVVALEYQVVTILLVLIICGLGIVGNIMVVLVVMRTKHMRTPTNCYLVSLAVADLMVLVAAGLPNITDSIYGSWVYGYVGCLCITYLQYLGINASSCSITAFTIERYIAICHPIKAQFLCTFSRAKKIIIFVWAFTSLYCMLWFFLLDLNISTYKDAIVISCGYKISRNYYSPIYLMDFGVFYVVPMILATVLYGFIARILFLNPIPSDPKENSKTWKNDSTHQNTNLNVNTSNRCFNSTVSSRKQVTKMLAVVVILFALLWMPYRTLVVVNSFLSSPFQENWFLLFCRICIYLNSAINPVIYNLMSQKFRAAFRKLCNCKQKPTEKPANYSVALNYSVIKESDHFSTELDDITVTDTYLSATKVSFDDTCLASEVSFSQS
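TRHR-expressing cells, plated overnight in medium with 10% serum, were loaded with fluo-8 calcium dye at room temperature. After a 10 s baseline, library compound was pin-added and calcium release was recorded kinetically (ex 480/em 530) as agonist response.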
TRPML1 agonist – human mucolipin-1 channel agonism; Q9GZU1; TRPML1-expressing cells, Ca2+ dye fluorescence, FDSS; activation, % (test concentration not listed); 410,000 compounds, 0.12% hits; AID 624414; in the data active = activation above about 50%; inconclusive = mostly about 30% to 49%; note: 0% is about no effect
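Calcium fluorescence on an FDSS kinetic reader gave the read-out. Tet-induced TRPML1-DL cells were plated overnight, dye-loaded (Ca8 with quencher, 45-90 min, room temperature, dark), then read 110 s after compound addition, and again 110 s after 4uM final 54-4 (EC80).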
TRPML1 inh – inhibitors of human TRPML1 channel. TRPML1-inducible cells, Ca2+ dye fluorescence, FDSS; stronger effect = lower value; inhibition of EC80 agonist-evoked calcium signal. 390,000 compounds, 0.02% hits. Q9GZU1. activity change, negative = inhibition, % (no concentration beside the values); in the data active = activity change below about -50%; inconclusive = between about -30% and that limit;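 note: stimulus is agonist 54-4 at its EC80 concentration; % is set by controls: 0 for no effect and ±100 for the full control effect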
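TRPML1-DL cells, Tet-induced overnight (~16 h, 37 °C) at 1,500 cells/well, were loaded with Ca8 no-wash dye plus quencher for 45-90 min at room temperature. Compounds were pinned during FDSS kinetic reading; agonist 54-4 at EC80 (4 uM final) then added.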
TRPV1 PAM – enhances activation of the human vanilloid receptor TRPV1 | Q8NER1 | TRPV1-expressing cells, Fluo-8 calcium influx, capsaicin EC20 potentiation | potentiation, % at 8.33 µM | 320,000 compounds, 0.02% hits | AID 540277; in the data active = potentiation above about 80%; inconclusive = between about 30% and that limit; note: 0% is about no effect
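Fluo-8 calcium influx in TRPV1-expressing cells, kinetic read (ex 480/em 520 nm). Compound added and read 3 min for agonist activity, followed by capsaicin at EC20 final and 2 min further read for enhancement.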
TRHR PAM – TRH receptor (human) allosteric enhancement | enhancement, % at 2 µM | P34981 | AID 493056 | 360,000 compounds, 0.66% hits | TRHR cells, fluo-8 calcium fluorescence, EC20 TRH enhancement; in the data active = enhancement above about 30%; note: 0% is about no effect
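TRHR-expressing cells loaded with fluo-8 calcium dye were read kinetically (ex 480/em 530) during compound addition, then stimulated with an EC20 of TRH (10 nM final). Enhancement of the Gq-mediated intracellular calcium response was scored.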
TRPV1 agonist – human TRPV1 agonism | Q8NER1 | TRPV1-expressing cells, Fluo-8 calcium influx, agonist mode | activation, % at 8.33 µM | 320,000 compounds, 0.19% hits; in the data active = activation above about 80%; inconclusive = between about 30% and that limit; note: 0% is about no effect
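Cells expressing TRPV1 were dye-loaded with Fluo-8 and read kinetically: 10 s baseline, 3 min after compound (agonist portion), then 2 min after EC20 capsaicin (allosteric enhancer portion). Calcium-bound dye fluorescence at 480/520 nm.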
Starred values were filed as active, the others as inactive; ? = inconclusive; . = no result given. Most compounds without a hit are left out; they make up all but 0.99% or so of the library.

SMILES	TRHR agonist	TRPML1 agonist	TRPML1 inh	TRPV1 PAM	TRHR PAM	TRPV1 agonist
O=C(NCc1ccccc1)c1cc2ccc3cccnc3c2[nH]1	0.6	0.1	25.4	.	31.1*	.
CC(C)N1C(=O)C(O)(C2COC(C)(C)CC2=O)c2ccccc21 (stereo not given)	0.1	0.9	-4.2	5.3	33.1*	1.3
COc1ccc(OC)c(NC(=O)C(Sc2ccccc2)c2ccccc2)c1 (stereo not given)	-0.5	2.7	-51.5*	-6.0	2.0	-1.2
CCN(CC)CCNC(=O)CCc1c(C)nc2c(c(C)nn2-c2ccc(C)cc2)c1C	-0.9	.	.	9.3	30.1*	-7.2
CS(=O)(=O)Oc1ccc2c(c1)O/C(=C\c1cccnc1)C2=O	0.3	1.5	17.2	.	-1.3	.
COc1cc(C(c2nnnn2C2CCCC2)N2CCc3ccccc3C2)ccc1O (stereo not given)	-0.2	-0.3	0.2	16.5	3.1	12.5
Cc1nc(Nc2ccc3c(c2)OCCO3)c2oc3ccccc3c2n1	-0.8	-0.9	7.3	-2.7	-4.3	81.5*
Cc1ccc(S(=O)(=O)N2CCN(c3nc(-c4cccs4)nc4ncccc34)CC2)cc1	.	-0.4	.	.	.	.
Cn1c(N)c(C(=O)N/N=C/c2ccccc2)sc1=S	0.2	0.3	1.6	9.4	35.7*	2.8
Cc1c(OCC(=O)N2CCC(C(N)=O)CC2)ccc2c1oc(=O)c1ccccc12	0.6	.	.	6.5	-10.4	90.8*
CCCOc1cccc(OCCSc2nc(C)cc(=O)[nH]2)c1	-0.3	2.4	44.3	-3.2	-3.6	81.6*
COc1cccc(Nc2nnc(-c3cc4ccc(O)cc4oc3=O)s2)c1	69.6*	?	-8.6	.	5.5	.
O=c1oc2cc(O)ccc2cc1-c1nc2c(s1)CCc1ccccc1-2	199.4*	83.4*	-6.3	-12.6	-22.5	83.3*
COCCNC(=O)c1cnn2c1NC(c1ccco1)CC2C(F)(F)F (stereo not given)	0.3	4.1	-11.0	-4.5	3.8	1.3
CN(C)S(=O)(=O)c1ccc2c(c1)C(=O)c1cc(S(=O)(=O)N(C)C)ccc1CC2	0.0	.	.	3.7	-6.2	3.3
CCNc1nc2c(c(=O)n(C)c(=O)n2C)n1Cc1ccc(Cl)cc1	-2.2	-0.3	-19.2	-2.6	-0.5	-1.1
O=C(C[n+]1cccc2cccc(O)c21)c1ccccc1	.	3.1	.	.	.	.
CCCCCCCCCOC(=O)CNc1nc(C#N)nc(NCC(=O)OCCCCCCCCC)n1	.	-0.2	.	.	.	.
Cc1cccc(N(C(=O)c2csnn2)C(C(=O)NC2CCCC2)c2ccncc2)c1 (stereo not given)	-1.1	-0.3	-3.9	-4.6	20.3	2.9
Cc1ccc(NC(=O)c2c(-c3ccccc3Cl)noc2C)nc1	-0.8	0.2	-5.3	.	1.5	.
Cc1cc(C)nc(/N=C(\N)Nc2ccc(SC(F)F)cc2)n1	8.9	54.0*	-13.2	-21.9	0.0	16.0
Cc1ccc(N(CC(=O)N/N=C/c2cc(C)n(-c3ccccc3C)c2C)S(C)(=O)=O)cc1	1.0	1.5	-20.3	-7.9	33.0*	2.1
CC(C)(C)c1ccc(OCc2ccc(C(=O)NN)o2)cc1	0.9	1.9	20.3	1.2	-6.8	123.4*
Cc1cccc(-n2nc(C)c(C(=O)N3CCN(c4ccccc4)CC3)c2-n2cccc2)c1	-0.5	71.4*	-19.1	.	-5.3	.
C=Cc1cc2c(s1)c1cnn(Cc3ccccc3F)c(=O)c1n2C	-1.2	.	.	.	-2.2	.
SMILES	TRHR agonist	TRPML1 agonist	TRPML1 inh	TRPV1 PAM	TRHR PAM	TRPV1 agonist
Cc1cc2c(NC(=O)Nc3ccc(C(F)(F)F)cc3)cccc2nn1	0.6	0.4	18.5	-2.8	7.1	81.9*
Cc1cc(N2CCCC2)c(F)cc1/C=C\[N+](=O)[O-]	-0.5	51.5*	-3.2	28.1	0.6	-5.9
Cc1ccc(C)c(C2=CSC3=NS(=O)(=O)CCN23)c1	0.8	-0.3	-6.0	-10.0	-10.1	4.2
CC(=O)NC(Cc1ccc(O)cc1)C(=O)NCC(N)C(=O)c1ccccc1 (stereo not given)	.	0.1	.	.	.	.
CN(C)c1ccc(/C=C/c2ccnc3ccc(O)cc23)cc1	.	5.9	.	.	.	.
Cc1ccc(-c2c(C(=O)N/N=C/c3ccoc3)nnn2-c2nonc2N)cc1	10.4	0.2	1.4	-9.9	14.5	87.5*
O=C(COc1ccccc1-c1nc(-c2ccccc2)no1)Nc1ccccc1[N+](=O)[O-]	-0.6	-0.1	-1.4	.	40.9*	.
Cc1ccc(C2/C(=C(\O)c3c(C)nc4ccccn34)C(=O)C(=O)N2CCN(C)C)o1 (stereo not given)	0.9	-0.1	-55.9*	-5.1	2.0	1.9
CCCNC(=O)Cn1c(=O)/c(=C\c2ccc(-c3ccc([N+](=O)[O-])cc3)o2)s/c1=C\C(=O)C(C)(C)C	98.0*	127.1*	-12.7	18.0	-20.9	?
COc1cc2c(NC3CCN(C(C)C)CC3)nc(N3CCCN(C)CC3)nc2cc1OCCOCCN1CCCC1	.	-0.4	.	.	.	.
CCCCN1C(=O)/C(=C/C=C2\SCCN2C)SC1=S	20.5	3.0	-3.2	-5.1	-1.4	?
Cc1ccc(S(=O)(=O)NNC(=O)c2ccc(C(=O)N(c3ccccc3)c3ccccc3)cc2)cc1	.	-0.7	.	.	.	.
CSc1nnc(N2C(=O)C(O)=C(C(=O)c3ccco3)C2c2ccccc2F)s1 (stereo not given)	23.2	11.7	6.3	-18.1	2.9	17.6
CCc1nc(SCC(=O)Nc2cccc3ccccc23)[nH]c(=O)c1C	-0.1	0.7	-19.5	5.4	-5.6	-0.6
CC(=O)N1CCc2cc(S(=O)(=O)N3CCN(S(=O)(=O)c4c(F)cccc4F)CC3)ccc21	-2.4	.	.	.	7.4	.
COc1cc(C=C(C(C)=O)C(C)=O)ccc1O	0.6	0.1	-8.9	4.0	-5.4	-1.3
c1ccc2c(c1)oc1c(Nc3ccc4c(c3)OCCO4)ncnc12	0.3	3.3	14.0	1.7	-3.7	82.9*
O=C1c2ccccc2C(Nc2cccnc2)N1Cc1ccccc1Cl (stereo not given)	-0.7	0.7	5.1	21.7	32.5*	5.8
COc1cc2c(NC3CCN(C)CC3)nc(N3CCCN(C)CC3)nc2cc1OCCCN1CCOCC1	.	-0.4	.	.	.	.
COc1cc2nc(N3CCCN(C)CC3)nc(NC3CCN(C)C3)c2cc1OC (stereo not given)	.	-0.6	.	.	.	.
COc1ccc(OC)c(NC(=O)C(OC(=O)CNC(=O)c2ccccc2)c2ccccc2)c1 (stereo not given)	-1.2	.	.	.	4.2	.
CC1=CC(C)(C)Nc2ccc(Cc3ccc4c(c3)C(C)=CC(C)(C)N4)cc21	-0.2	3.6	-11.9	26.5	38.4*	2.4
C=CCn1c(=O)/c(=C/c2ccc(O)cc2)s/c1=C(/C#N)c1nnc2n1CCCCC2	30.2*	21.3	30.5	-2.8	-6.2	11.8
CCNc1nc(CC)nc2c1oc1ccccc12	1.6	2.6	-10.4	-20.2	-0.8	87.8*
COc1cc(C)c(Cl)c(C)c1S(=O)(=O)NC1CC(C)(C)NC(C)(C)C1	1.4	0.2	-16.1	-6.2	39.0*	10.0
